Source: PubChem BioAssay (NCI)
This is part of a sample that, as a whole, favours compounds with a hit. Of some 83,000 tested, about 20% had one in any assay.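 Cells were grown in 96-well plates and exposed to the test compound at a single concentration for 48 hours; results are reported as percent growth, with values below 10 considered active.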 Values without a mark were called inactive. Active and inactive are the calls of the source.

Tests used:
Assay in all cases: NCI-60 one-dose screen, 48 h (100 = growth as untreated, 0 = no growth, -100 = all killed)
Conditions in all cases: 10 µM unless noted
NCI-H23 lung = tested on: NCI-H23 lung
NCI-H226 lung = tested on: NCI-H226 lung
NCI-H322M lung = tested on: NCI-H322M lung
HOP-62 NSCLC = tested on: HOP-62 NSCLC
NCI-H460 lung = tested on: NCI-H460 lung
HOP-92 NSCLC = tested on: HOP-92 NSCLC
NCI-H522 lung = tested on: NCI-H522 lung
A549/ATCC NSCLC = tested on: A549/ATCC NSCLC
786-0 renal = tested on: 786-0 renal
COLO 205 colon = tested on: COLO 205 colon

| SMILES | growth (NCI-H23 lung) | growth (NCI-H226 lung) | growth (NCI-H322M lung) | growth (HOP-62 NSCLC) | growth (NCI-H460 lung) | growth (HOP-92 NSCLC) | growth (NCI-H522 lung) | growth (A549/ATCC NSCLC) | growth (786-0 renal) | growth (COLO 205 colon) |
| --- | --- | --- | --- | --- | --- | --- | --- | --- | --- | --- |
| O=C(Nc1ccc(F)cc1)Nc1ccc(Cl)c([N+](=O)[O-])c1 | -1.96% (active) | 16% | 28.4% | 38.8% | 3.03% (active) | -8.16% (active) | 2.42% (active) | 17.1% | 26.7% | 12% |
| Cc1nc(-c2ccc(Cl)cc2)ccc1NC(=O)Nc1cccc(C(F)(F)F)c1 | 95.6% | 97.9% | 109% | 109% | 64.5% | 96.4% | 52.9% | 93.1% | 101% | 121% |
| C=CC(C)(O)CCC1C(=C)CCC2C(C)(C)CCCC12C (stereo not given) | 94.2% | 105% | 98.3% | 102% | 112% | 126% | 72.4% | 77.5% | 99.6% | 123% |
| COc1ccc2c(c1)OC(N)=C(C#N)C2c1ccc(F)cc1 (stereo not given) | 49.9% | 80.9% | 55.7% | 41.3% | 15.8% | 59.8% | -10.1% (active) | 45.9% | 28.1% | 30.6% |
| CC(=O)c1ccc2c(c1)C1C=CCC1[C@H](c1cc3c(cc1Br)OCO3)N2 (stereo not given in full) | 27.1% | 22.1% | 64.8% | 32.1% | 7.92% (active) | 16% | -10.7% (active) | 23.4% | 10.9% | -14% (active) |
| CCNc1ncnc2n[nH]nc12 | 96.9% | 90.8% | 101% | 95.7% | 103% | 83.1% | 93.2% | 91.1% | 96.1% | 105% |
| C=C1C(=O)O[C@H]2[C@H]1CC/C(C(=O)NCCOCCOCC(=O)Nc1ccc(OC)c(C(N)=O)c1O)=C\CC[C@@]1(C)O[C@@H]21 | 97.7% | 80.7% | 94.2% | 91.8% | 106% | 92.5% | 26.1% | 84.4% | 94.3% | 73.7% |
| C=C1c2c(Cl)ccc(O)c2C(O)=C2C(=O)[C@]3(O)C(O)=C(C(N)=O)C(=O)[C@@H](N(C)C)[C@@H]3[C@@H](O)[C@H]12 | 8.01% (active) | 42.7% | -2.1% (active) | 9.39% (active) | 4.63% (active) | -37.3% (active) | 11.6% | 9.74% (active) | 8.22% (active) | 22.5% |
| O=c1nc(N2CCOCC2)oc2c(-c3cccc4ccccc34)cccc12 | 89.3% | 66.6% | 90.8% | 80.8% | 110% | 60.1% | 82% | 85.6% | 74.4% | 103% |
| NC(=O)C1=C[C@H]2[C@H]3C=C[C@@]2(O)C(=O)O[C@@H]3O1 | 67% | 47.6% | 93.8% | 82.3% | 99.2% | 40.7% | 63.3% | 80.7% | 61.4% | 38.8% |
| CO[C@H]1/C=C/C=C/C=C/C[C@H](OC(=O)[C@@H](C)NC(=O)C2CCCCC2)[C@H](C)[C@@H](O)/C(C)=C\CCC2=CC(=O)C=C(NC(=O)C1)C2=O | -14.1% (active) | -15% (active) | -2.45% (active) | -35.6% (active) | 1.23% (active) | -10.7% (active) | -29.9% (active) | -5.23% (active) | -5.57% (active) | -26.6% (active) |
| CCN(CC)CCNCC(O)Cc1ccc(OC)cc1 (stereo not given) | 103% | 90.5% | 91.4% | 102% | 107% | 81.4% | 66.1% | 96% | 98.5% | 111% |
| Nc1ncnc2c1c(C(F)(F)F)cn2[C@@H]1O[C@H](CO)[C@@H](O)[C@H]1O | 2.27% (active) | -13.8% (active) | 19.5% | -4.3% (active) | 7.65% (active) | -12.8% (active) | -14.1% (active) | 10.5% | 13.5% | -42.1% (active) |
| O=C(Nc1ccc(-n2ccc3c(NC(=O)c4ccccc4)ncnc32)cc1)Nc1ccc(Cl)c(Cl)c1 | 18.7% | 16.7% | 21% | 8.39% (active) | -29.6% (active) | -9.63% (active) | -12.2% (active) | -44.5% (active) | 26.1% | 17.7% |
| COc1ccc(Cn2cc3c(c2-c2cc(OC)c(OC)c(OC)c2)CCc2c(CO)noc2-3)cc1 | 38.3% | 47.7% | 39.7% | 35.2% | 4.62% (active) | 57% | 9.75% (active) | 32.5% | 45% | -23.6% (active) |
| COCCNC(C(=O)c1ccccc1)c1ccccc1 (stereo not given) | 103% | 91% | 100% | 100% | 108% | 85.7% | 107% | 99.8% | 92.5% | 117% |
| C=C1C(=O)O[C@H]2[C@H]1CC/C(COC(=O)c1cccc3ccccc13)=C\CC[C@@]1(C)O[C@@H]21 | 0.789% (active) | -79.9% (active) | 36.8% | -45.7% (active) | 7.53% (active) | -67.9% (active) | -84.5% (active) | -55% (active) | -77.9% (active) | -70.7% (active) |
| CCNC(=O)Oc1ccc(/C(=C(/CC)Cc2ccccc2)c2ccc(OCCN3CCOCC3)cc2)cc1 | 66.8% | 59.4% | 72.8% | 84% | 44.7% | 38.6% | 56.4% | 36.7% | 55.7% | 50.9% |
| O=C(NCCNc1nccc(-c2c(-c3cccc(O)c3)nc3sccn23)n1)Nc1cccc(C(F)(F)F)c1 | 96.2% | 97% | 76.8% | 83.5% | 80.1% | 54.5% | -5.9% (active) | 39.3% | 79.4% | 53.2% |
| C=CCOc1ccc(/C(Cl)=N/N=C(\Cl)c2cc(OC)c(OC)c(OC)c2)cc1 | 64.9% | 81.8% | 97.4% | 79.7% | 48% | 65.1% | 37.9% | 59.5% | 98.1% | 72.2% |
| O=C(N/N=C/c1ccccc1O)c1ccccc1O | 37.5% | 67% | 32.6% | 42.1% | 13.2% | 56.5% | 6.88% (active) | 45.4% | 25.8% | 55.5% |
| O=C(NOC1OC(CO)C(O)C(O)C1O)Nc1ccccc1 (stereo not given) | 104% | 90.5% | 101% | 93.2% | 103% | 91.1% | 84.9% | 106% | 107% | 95.8% |
| COc1ccc(/C(=C/c2cc(OC)c(OC)c(OC)c2)[N+](=O)[O-])cc1 | 24.1% | 3.77% (active) | 86.7% | 68.3% | 13% | -24.6% (active) | -37% (active) | 65.8% | -44.3% (active) | -51.5% (active) |
| Cn1c2ccccc2c2ssc(=S)c21 | 92.4% | 105% | 89.9% | 110% | 106% | 88.6% | 85.7% | 99.7% | 98.5% | 116% |
| CN1CCN(CC(O)COc2c(Br)c(Br)c(Br)c3c2OC(C)(C)C3)CC1 (stereo not given) | 82.4% | 99.2% | 73% | 16.4% | 23% | -3.44% (active) | 42.6% | 63.6% | 11.8% | -45.3% (active) |
| CC(C)(c1ccc(OCC(O)CNCc2ccco2)cc1)c1ccc(OCC(O)CNCc2ccco2)cc1 (stereo not given) | 93.4% | 94.6% | 99.4% | 82.2% | 98% | 57.4% | 86% | 81.2% | 70.8% | 85.5% |
